IDE exosite inh: exo-site inhibitors of human IDE, primary screen, biochemical, fluorescence anisotropy, probe displacement. AID 1259349, 2017. actives 6.3% (n = 17,000). z-score at 20 µM. purified IDE, FL-6b probe fluorescence polarization; hits give low values;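 active = z-score of -3 or lower, meaning strong loss of probe binding signal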;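 note: His-tagged human IDE residues 42-1019 made in E. coli with 30 nM FL-6b probe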
Numbers without * were called inactive. This is one part of a sample in which hits are shown more often than they occur.

SMILES	IDE exosite inh
N#C[C@H]1[C@H](c2ccc(-c3cccc(F)c3)cc2)[C@H](CO)N1C(=O)c1cccnc1	-5.95*
O=C(c1cccc(F)c1)N1CC(=O)N2[C@H](CO)[C@@H](c3ccc(C#Cc4ccc(F)cc4)cc3)[C@H]2C1	2.08
OC[C@@H]1[C@H](c2ccc(/C=C/c3ccccc3)cc2)[C@@H]2CN(Cc3ccncc3)CCCCN12	-8.51*
Cc1cccc(-c2ccc([C@H]3[C@@H](CO)N4CCCCN(C(=O)c5ccc6c(c5)OCO6)C[C@@H]34)cc2)c1	3.04
CC(C)CC#Cc1ccc([C@@H]2[C@H](CO)N3C(=O)CN(C(=O)NC4CCCCC4)C[C@@H]23)cc1	1.39
OC[C@@H]1[C@@H](c2ccc(-c3ccccc3)cc2)[C@H]2CN(Cc3cncnc3)CCCCN12	2.71
C/C=C/c1ccc([C@@H]2[C@H](C#N)N(C(=O)Cc3ccccn3)[C@H]2CO)cc1	-0.421
Cc1noc(C)c1S(=O)(=O)Nc1ccc2c(c1)C(=O)N([C@H](C)CO)C[C@H](C)[C@@H](CN(C)Cc1ccc(C(=O)O)cc1)OCCCC[C@H](C)O2	2.49
COc1ccc(-c2ccc([C@H]3[C@H](CO)N4C(=O)CN(C(=O)C5CC5)C[C@@H]34)cc2)cc1	-0.253
Cc1cccc(-c2ccc([C@@H]3[C@@H](CO)N4CCCCN(C(=O)c5ccc6c(c5)OCO6)C[C@H]34)cc2)c1	0.501
OC[C@@H]1[C@H](c2ccc(C#Cc3ccccc3F)cc2)[C@H]2CN(Cc3cncnc3)CCCCN12	-9.68*
Cc1cccc(-c2ccc(C3[C@@H]4CN(Cc5cccc(F)c5)C[C@H]3N4)cc2)c1 (stereo not given in full)	-0.438
COc1cccc(-c2ccc([C@H]3[C@@H](CO)N4C(=O)CN(C(=O)CN5CCOCC5)C[C@@H]34)cc2)c1	-3.54*
Cc1ccccc1-c1ccc([C@H]2[C@H](CO)N3CCCCN(CC4CC4)C[C@@H]23)cc1	-2.04
N#C[C@@H]1[C@@H](c2ccccc2C2=CCCC2)[C@H](CO)N1C(=O)C1CC1	1.46
O=C(C1CCOCC1)N1CC(=O)N2[C@H](CO)[C@H](c3ccc(Br)cc3)[C@@H]2C1	-0.279
COCC(=O)N1[C@@H](C#N)[C@H](c2ccc(C#Cc3ccccc3F)cc2)[C@@H]1CO	-4.31*
COc1ccccc1C#Cc1ccc([C@H]2[C@@H](CO)N3CCCCN(S(C)(=O)=O)C[C@@H]23)cc1	-10.4*
O=C(c1ccncc1)N1CC(=O)N2[C@@H](CO)[C@@H](c3ccc(-c4cccnc4)cc3)[C@@H]2C1	1.85
CCCC#Cc1ccc([C@H]2[C@@H](CO)N3CCCCN(C(=O)c4ccc5c(c4)OCO5)C[C@H]23)cc1	0.649
O=C(c1cnccn1)N1CC(=O)N2[C@H](C1)[C@@H](c1ccc(C#CCC3CCCC3)cc1)[C@@H]2CO	2.67
C[C@@H]1CN([C@H](C)CO)C(=O)CCCn2nncc2CO[C@@H]1CN(C)C(=O)Nc1ccnc(N2CCOCC2)c1	-0.612
Cc1ccc(-c2ccc([C@H]3[C@@H](CO)N4CCCCN(Cc5cncnc5)C[C@H]34)cc2)cc1	-0.174
O=C(C[C@@H]1C=C[C@H](NC(=O)Cc2cccnc2)[C@H](CO)O1)NCc1ccc2c(c1)OCO2	2.33
N#C[C@H]1[C@@H](c2ccc(C#Cc3ccccc3F)cc2)[C@H](CO)N1C(=O)C1CC1	-2.19
SMILES	IDE exosite inh
COc1ccccc1-c1ccc([C@H]2[C@@H](C#N)N(C(=O)CN(C)C)[C@@H]2CO)cc1	-4.2*
CN1CCCCN2[C@H](C1)[C@H](c1ccc(-c3ccc(F)cc3)cc1)[C@@H]2CO	0.111
Cc1noc(C)c1S(=O)(=O)Nc1ccc2c(c1)CC(=O)N([C@H](C)CO)C[C@H](C)[C@@H](CN(C)Cc1ccc(Oc3ccccc3)cc1)O2	-3.57*
O=C(C1CCOCC1)N1CC(=O)N2[C@H](CO)[C@@H](c3ccc(C#CC4CC4)cc3)[C@H]2C1	3.1
CCS(=O)(=O)N1CC(=O)N2[C@H](CO)[C@@H](c3ccc(-c4ccccc4C)cc3)[C@H]2C1	-0.81
COc1ccccc1-c1ccc2n(c1=O)C[C@H]1[C@H](CO)[C@@H](C(=O)N3CCOCC3)[C@@H]2N1CC1CC1	0.868
CCCNC(=O)N(C)C[C@@H]1[C@@H](c2ccccc2)[C@H](CO)N1C(=O)c1ccccc1	0.918
COc1ccccc1-c1ccccc1[C@H]1[C@@H](CO)N(C(=O)C2CC2)[C@H]1C#N	2.14
O=S(=O)(c1cccs1)N1CCCCN2[C@H](C1)[C@H](c1ccc(Br)cc1)[C@@H]2CO	-0.366
O=C(CN1CCOCC1)N1CC(=O)N2[C@@H](CO)[C@H](c3ccc(-c4cccc(F)c4)cc3)[C@@H]2C1	-0.229
COc1cccc(NC(=O)Nc2ccc3c(c2)C(=O)N(C)C[C@@H](OC)[C@@H](C)CN[C@H](C)CO3)c1	-0.955
OC[C@@H]1[C@@H](c2ccc(C#Cc3cccnc3)cc2)[C@H]2CN(Cc3ccccc3F)CCCCN12	-0.597
COCC(=O)N1[C@H](C#N)[C@H](c2ccc(C#Cc3ccccc3F)cc2)[C@H]1CO	-2.25
COCC(=O)N1CCCCN2[C@H](CO)[C@@H](c3ccc(-c4ccccc4)cc3)[C@@H]2C1	-0.528
O=C(CC1CC1)N1CC2(C1)[C@@H](c1ccccc1)[C@H](CO)N2C(=O)c1ccccn1	-0.564
COCC(=O)N1CC(=O)N2[C@H](CO)[C@@H](c3ccc(-c4ccccc4C)cc3)[C@H]2C1	-0.936
COc1cccc(-c2ccc([C@@H]3[C@@H](CO)N4C(=O)CN(C(=O)C5CCOCC5)C[C@@H]34)cc2)c1	-5.8*
N#C[C@H]1[C@@H](c2ccc(C3=CCCC3)cc2)[C@@H](CO)N1C(=O)C1CCC1	2.68
CN1C(=O)c2cc(NC(=O)Cc3cccs3)ccc2OC[C@H]2O[C@@H](CC(=O)NCCCN3CCOCC3)CC[C@H]21	0.0604
O=C(Nc1cc(F)ccc1F)N1CC(=O)N2[C@H](C1)[C@H](c1ccc(-c3cccnc3)cc1)[C@@H]2CO	-1.77
OC[C@@H]1[C@H](c2ccc(-c3ccccc3)cc2)[C@@H]2CN(CCC(F)(F)F)CCCCN12	3.5
COc1ccc2c3c([nH]c2c1)[C@@H](CO)N(C(=O)Nc1cccc(F)c1)CC31CCN(S(=O)(=O)c2cccc(C)c2)CC1	1.48
O=C(NC[C@H]1N[C@H](CO)[C@@H]1c1ccc(-c2ccccc2F)cc1)c1ccccc1	-9.99*
C[C@H]1CN([C@@H](C)CO)C(=O)c2cc(/C=C/c3ccccc3)cnc2O[C@@H]1CN(C)S(=O)(=O)c1ccccc1F	-0.0711
N#C[C@H]1[C@@H](c2ccc(C#Cc3ccccc3F)cc2)[C@@H](CO)N1C(=O)C1CCCCC1	1.69
O=C(c1cccc(F)c1)N1CC(=O)N2[C@@H](CO)[C@H](c3ccc(-c4ccccc4F)cc3)[C@@H]2C1	-2.97
CO[C@H]1CN(C)C(=O)c2cc(NC(=O)C3CCOCC3)ccc2OC[C@@H](C)NC[C@H]1C	0.931
C/C=C/c1ccc([C@H]2[C@H](CO)N3C(=O)CN(C(=O)Nc4cccc(OC)c4)C[C@@H]23)cc1	0.59
C[C@@H]1CCCCO[C@@H](CN(C)Cc2ccc(C(=O)Nc3ccccc3N)cc2)[C@@H](C)CN([C@H](C)CO)C(=O)c2cc(NC(=O)CCC(F)(F)F)ccc2O1	1.29
CCCNC(=O)N1CC(=O)N2[C@H](CO)[C@H](c3ccc(C#Cc4cccc(F)c4)cc3)[C@@H]2C1	-8.46*
